{"source": "PubChem BioAssay (Tox21)", "note": "Where “and” joins values, the source holds several entries; their conditions need not be identical. Equal entries are not always repeated. Results filed as inconclusive are left out. Entries that show only a call come without a potency. Calls of active or inactive are those of the source. The call rests on the fitted dose curve; in most records, active means well fitted cell-killing curve with a large enough effect in the repeat runs; inconclusive means weak or mixed curves, or effect the other way; inactive means no such curve, though single readings can be large or run the other way. Potency means the concentration at half of the fitted maximal effect.", "data": [{"assay": "qHTS assay to identify small molecule antagonists of the vitamin D receptor (VDR) signaling pathway - cell viability counter screen (AID 743225); further: nearly all actives have a fitted effect of over 50% in size", "conditions": "VDR-bla HEK293T viability, CellTiter-Glo luminescence, 16 h; series mostly up to 61 µM", "text": "U.S. Tox21 Program National Center for Advancing Translational Sciences [NCATS] NIH Chemical Genomics Center [NCGC] U.S. Environmental Protection Agency [EPA] National Institutes of Environmental Health Sciences [NIEHS] National Toxicology Program [NTP] U.S. Food and Drug Administration [FDA] Tox21 Assay Overview: The vitamin D receptor (VDR), a member of nuclear hormone receptor superfamily, plays a critical role in calcium homeostasis and bone metabolism. It is also involved in cell differentiation and growth, and thrombogenicity. To identify the compounds that inhibit VDR signaling, the VDR-UAS-bla HEK 293T cell line (Invitrogen, Carlsbad, CA, USA) containing a beta-lactamase reporter gene under the control of an upstream activator sequence (UAS) was used to screen the Tox21 10K compound library. The cytotoxicity of the Tox21 compound library against the VDR-bla cell line was tested in parallel by measuring the cell viability using CellTiter-Glo assay (Promega, Madison, WI) in the same wells.\nTox21 Assay Protocol Summary: VDR-bla cells were dispensed at 2,000 cells/5 uL of assay medium per well into black wall/clear-bottom 1536-well plates using a Multidrop Combi (Thermo Fisher Scientific, Waltham, MA) dispenser. After the assay plates were incubated at a 37C and 5% CO2 for 4 h, 23 nL of compounds dissolved in DMSO, positive controls or DMSO only was transferred to the assay plate by a Pintool station (Kalypsys, San Diego, CA), followed by addition of 1 uL of 1-alpha, 25-Dihydroxy Vitamin D3 (3 nM, final concentration in the wells) using a Bioraptr Flying Reagent Dispenser (FRD) workstation (Beckman Coulter, Indianapolis, IN). The plates were incubated at 37C and 5% CO2 for 16 h, and then 1 uL of LiveBLAzerTM B/G FRET substrate was added using a Bioraptr FRD. The plates were incubated at room temperature for 2 h and fluorescence intensity was measured by an Envision plate reader (PerkinElmer, Shelton, CT). For cell viability readout that measures cytotoxicity, 3 ul/well of CellTiter-Glo reagent was added into the assay plates using a Bioraptr FRD. After 30 min incubation at room temperature, the luminescence intensity in the plates was measured using a ViewLux plate reader (PerkinElmer).", "values": [{"smiles": "O=c1cc(-c2ccc(O)cc2)oc2cc(O)cc(O)c12", "Potency": "inactive"}, {"smiles": "O=C(Nc1cccc(C(F)(F)F)c1)c1cc(Br)cc(Br)c1O", "Potency": "17.4 µM (active)"}, {"smiles": "O=c1[nH]cnc2nc[nH]c12", "Potency": "inactive"}, {"smiles": "CC(C)OC(=O)c1cc2c(OCC(O)CNC(C)(C)C)cccc2[nH]1", "note": "(stereo not given)", "Potency": "inactive"}, {"smiles": "CN(C/C=C/C#CC(C)(C)C)Cc1cccc2ccccc12", "Potency": "inactive"}, {"smiles": "COC(=O)C1=C(C)NC(C)=C(C(=O)OCCc2ccc(N3CCN(C(c4ccccc4)c4ccccc4)CC3)cc2)C1c1cccc([N+](=O)[O-])c1", "note": "(stereo not given)", "Potency": "inactive"}, {"smiles": "CC(C)c1ccc2c(c1)CC[C@H]1[C@](C)(CN)CCC[C@]21C", "Potency": "43.6 µM (active)"}, {"smiles": "CC(C)(C)C(=O)OCOC(=O)C1N2C(=O)CC2S(=O)(=O)C1(C)C", "note": "(stereo not given)", "Potency": "inactive"}, {"smiles": "CC(=O)N1CCN(c2ccc(OC[C@H]3CO[C@](Cn4ccnc4)(c4ccc(Cl)cc4Cl)O3)cc2)CC1", "Potency": "38.9 µM (active)"}, {"smiles": "C=CC(=O)OCC(CO)(COC(=O)C=C)COC(=O)C=C", "Potency": "13.9 µM (active) and 15.5 µM (active)"}, {"smiles": "CCCCN1CCCC[C@H]1C(=O)Nc1c(C)cccc1C", "Potency": "inactive"}, {"smiles": "CCC(C)Nc1ccc(NC(C)CC)cc1", "note": "(stereo not given)", "Potency": "8.88 µM (active)"}, {"smiles": "COc1cc(-c2ccc(N=C=O)c(OC)c2)ccc1N=C=O", "Potency": "inactive"}, {"smiles": "CCCCCOc1ccccc1/C(=C\\SC)n1ccnc1", "Potency": "inactive"}, {"smiles": "CCCC/C=C/CCCCO", "Potency": "inactive"}, {"smiles": "CC1=NC(C)OC1C", "note": "(stereo not given)", "Potency": "inactive"}, {"smiles": "CCOC(=O)c1nc(C(Cl)(Cl)Cl)n(-c2ccc(Cl)cc2Cl)n1", "Potency": "49 µM (active)"}, {"smiles": "Cc1cc(N)c(S(=O)(=O)O)cc1Cl", "Potency": "inactive"}, {"smiles": "CC(C)n1nc(-c2cc3cc(O)ccc3[nH]2)c2c(N)ncnc21", "Potency": "inactive"}, {"smiles": "C=C(C)C(=O)OCC(O)COc1ccc(C(C)(C)c2ccc(OCC(O)COC(=O)C(=C)C)cc2)cc1", "note": "(stereo not given)", "Potency": "19.5 µM (active)"}, {"smiles": "N#CC1(c2ccc(F)cc2)CCC(=O)CC1", "Potency": "inactive"}, {"smiles": "CCCCCCCCCCCCCCCCCC[N+](C)(C)Cc1ccccc1", "Potency": "7.84 µM (active)"}, {"smiles": "COc1ccc(CN2CCN(C(c3ccc(F)cc3)c3ccc(F)cc3)CC2)c(OC)c1OC", "Potency": "16.9 µM (active)"}, {"smiles": "Nc1ccc2cc(S(=O)(=O)O)cc(O)c2c1N=Nc1ccccc1C(F)(F)F", "Potency": "inactive"}, {"smiles": "O=C(NO)C1(NS(=O)(=O)c2ccc(Oc3ccc(F)cc3)cc2)CCOCC1", "Potency": "inactive"}, {"smiles": "Nc1ccc(N)c2ccccc12", "Potency": "43.6 µM (active)"}, {"smiles": "C[C@@H](NCCCc1cccc(C(F)(F)F)c1)c1cccc2ccccc12", "Potency": "23.9 µM (active)"}, {"smiles": "NC(=O)NS(=O)(=O)c1ccc(N)cc1", "Potency": "inactive"}, {"smiles": "O=[N+]([O-])c1cc([N+](=O)[O-])c2ccc(S(=O)(=O)O)cc2c1O", "Potency": "inactive"}, {"smiles": "Cc1cccc2c1cc1ccc3cccc4ccc2c1c34", "Potency": "inactive"}, {"smiles": "CCCCCCCCCCCCCCCCCC[N+](C)(C)C", "Potency": "3.9 µM (active)"}, {"smiles": "CCCCC(CC)COP(=O)(O)OCC(CC)CCCC", "note": "(stereo not given)", "Potency": "inactive"}, {"smiles": "CN(C)[C@@H]1C(=O)C(C(N)=O)=C(O)[C@@]2(O)C(=O)C3=C(O)c4c(O)ccc(Cl)c4[C@@H](O)[C@H]3C[C@@H]12", "Potency": "inactive"}, {"smiles": "CCCC1O[C@@H]2C[C@H]3[C@@H]4CCC5=CC(=O)C=C[C@]5(C)[C@H]4[C@@H](O)C[C@]3(C)[C@]2(C(=O)CO)O1", "note": "(stereo not given in full)", "Potency": "inactive"}, {"smiles": "Nc1nc2ccccc2n1Cc1ccc(F)cc1", "Potency": "inactive"}, {"smiles": "CN(C)c1ccc(C2(c3ccc(N(C)C)cc3)OC(=O)c3cc(N(C)C)ccc32)cc1", "Potency": "inactive"}, {"smiles": "C[n+]1cc2c3c(ccc2c2ccc4cc5c(cc4c21)OCO5)OCO3", "Potency": "1.31 µM (active)"}, {"smiles": "CCC1OCC(COc2ccc(Oc3ccccc3)cc2)O1", "note": "(stereo not given)", "Potency": "inactive"}, {"smiles": "CC(=O)SC[C@@H](Cc1ccccc1)C(=O)NCC(=O)OCc1ccccc1", "Potency": "inactive"}, {"smiles": "CO[Si](CCCNc1ccccc1)(OC)OC", "Potency": "inactive"}]}]}
